The campaign covered roughly 320,000 compounds. About 2,100 (0.66%) were called active. Not shown: some 53% with an inconclusive outcome. Calls follow the shape of the dose curve; as a rule, active = well fitted inhibition curve with a large enough effect in the signal ratio, with a control signal flat (not every such curve was filed as active); inconclusive = small, poorly fitted or top-dose-only effect, or effect the other way, or a change in a side signal; inactive = flat fitted curve, though single readings scatter; the % refers to the signal ratio. Shown is part of a subset that was picked to be rich in actives.
Potency is read from the fitted curve at half-maximal effect.

The assay in a line: qHTS Assay for Lipid Storage Modulators in Drosophila S3 Cells.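 As to cell number change: cells counted by Cell Tracker Red CMTPX staining in the red channel.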 As to lipid storage change, negative = inhibition: % is scaled to controls: 0 for no effect and ±100 for the full control effect. Conditions: BODIPY lipid droplet fluorescence, 18-24 h, cells fed with added oleic acid; cell number change: measured here: cell count max response; series mostly up to 46.1 µM. In outline:
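Drosophila S3 cells loaded with oleic acid (400 uM, as added) and compounds at several concentrations; lipid droplets imaged by 488-nm laser-scanning cytometry, 500–530 nm intensity and object ratio to cell channel. Percent activity normalized to 20 uM Triacsin C.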
(In general: In qHTS, concentration-response curves come from the screen itself.)
Turning to `CC1CN(C(=O)c2cc3c(=O)n4ccccc4nc3n2C)CC(C)O1` (stereo unspecified), the Potency result was “inactive” and the cell number change was found to be 15.1%.
The like results for `Cn1ncc(N=Cc2ccccc2[N+](=O)[O-])c1C(N)=O` were, in that order, “inactive” and -4.8%.
Take `Cc1cccc(C)c1NC(=O)CN(C)C(=O)c1cccc(-n2cccc2)c1`: the lipid storage change, negative = inhibition is 9.6% [at 0.0737 µM] (inactive).
On to `Cc1nc2c(C(=O)N3CCOCC3)cnn2c(C)c1Cc1ccc(Cl)cc1`, for which the Potency entry is “inactive” and the cell number change was -21.6%.
The corresponding values for `Cc1c(C(=O)O)oc2ccc(S(=O)(=O)N3CC(C)CC(C)C3)cc12` (stereo unspecified) are “inactive” and 24.2%.
The like results for `Cc1c(OC(C)C(=O)NCCCN2CCOCC2)ccc2c3c(c(=O)oc12)CCCC3` (stereo unspecified) were, in that order, “inactive” and 8.4%.
The corresponding values for `Cc1ccc(Cn2nc(C)c(NC(=O)CCCn3nc([N+](=O)[O-])c(Cl)c3C)c2C)cc1` are 8.2 µM (active) and -28.1%.
`COc1ccccc1NC(=O)C(=O)c1cn(CC(=O)N2CCCC2)c2ccccc12`: the Potency entry is “inactive” and the cell number change is 8.26%.
As to `Cn1c2c(c3ccccc31)CC/C2=N\O`, the Potency result was “inactive” and the cell number change came to 17%.
The corresponding values for `O=C(CCCN1C(=O)S/C(=C/c2ccccc2)C1=S)Nc1ccc(C(=O)O)cc1` are “inactive” and 10.3%.
Regarding `CCOc1ccc2oc(C(=O)OCC(=O)NC3CCCCC3)c(C)c2c1`, the Potency entry is “inactive” and the cell number change was -21.4%.
Turning to `CN(C(=O)CCN1C(=O)/C(=C/c2ccccc2)SC1=S)C1CCS(=O)(=O)C1` (stereo unspecified), the Potency result was “inactive” and the cell number change was 10.8%.
The like results for `COc1ccc(C2CC(c3ccc(Br)cc3)=NN2C(=O)CSC2=NCCS2)cc1` (stereo unspecified) were, in that order, “inactive” and -2.75%.
As to `O=C(Nc1ccc2nc3n(c(=O)c2c1)CCCCC3)c1ccccn1`, the Potency entry was “inactive” and the cell number change is -14.9%.
With `NC(=O)c1nsc(C(=O)N(CC(=O)NC2CCCCC2)Cc2ccc(F)cc2)c1N`, the Potency entry is “inactive”.
As for `C#CCOCCOCCOCCNc1nc(N2CCN(C(=O)[C@H](CCC(=O)O)n3cc(C(N)CO)nn3)CC2)nc(N2CCN(C(=O)[C@H](Cc3cc4ccccc4[nH]3)n3cc(C(N)[C@H](C)CC)nn3)CC2)n1` (stereo partly specified), the Potency result is “inactive” and the cell number change was 10.5%.
Turning to `CCOc1ccc(N(CC(=O)NC2CCCC2)S(=O)(=O)c2ccccc2)cc1`, the Potency was 2.59 µM (active) and the cell number change is -7.14%.
The corresponding values for `Cc1ccc(NC(=O)CC(C)CC2=NS(=O)(=O)c3ccccc3N2)cc1` (stereo unspecified) are “inactive” and 4.79%.
`COc1cccc(/C=C2/C(=O)NN(c3ccccc3)C2=O)c1`: the Potency entry is “inactive” and the cell number change stood at 0.215%.
Take `CC(C)(C)c1ccc(OCc2nnc(SCC(N)=O)n2N)cc1`: the Potency entry is “inactive”.
As to `Cc1[nH]c2ccccc2c1/C=C(\C#N)C(=O)NC1CC1`, the Potency entry is “inactive”.
Turning to `CCc1ccc(NC(=O)C2=CC(c3cccs3)=NS(=O)(=O)N2C)cc1`, the Potency was 20.6 µM (active).
As to `CCn1cc(CNC(=O)/C=C/c2ccc([N+](=O)[O-])cc2)cn1`, the Potency entry is “inactive” and the cell number change turned out to be -8.84%.
`COc1ccc(S(=O)(=O)CCC(=O)Nc2ccc(OC)cc2OC)cc1`: the Potency entry is “inactive” and the cell number change is -8.69%.
The like results for `COc1ccc(NC(=O)C2C3C=CC4(O3)C2C(=O)N(CCCN2CCCCC2)C4C(=O)NC2CCCC(C)C2C)cc1` (stereo unspecified) were, in that order, “inactive” and 20.6%.
Consider `CC(CC(=O)O)CC1=NS(=O)(=O)c2ccccc2N1` (stereo unspecified), for which the Potency was 13 µM (active) and the cell number change turned out to be -6.45%.
Consider `Cc1ccc2nc(-c3cccc(S(=O)(=O)N4CC(C)OC(C)C4)c3)cn2c1` (stereo unspecified), for which the Potency was 16.4 µM (active) and the cell number change turned out to be -15.5%.
Take `CCOCc1c(C(=O)Nc2ccc(OC)nc2)oc2ccccc12`: the Potency result was “inactive” and the cell number change was -13.5%.
Consider `O=C(CN1CCOC1=O)N1CCCC(N2CCN(c3cccc(C(F)(F)F)c3)CC2)C1` (stereo unspecified), for which the Potency result is “inactive” and the cell number change came to -10.2%.
Take `CCCCn1c(N)c(N(CC)C(=O)c2ccccc2C(F)(F)F)c(=O)[nH]c1=O`: the Potency result was “inactive” and the cell number change was -2.38%.
The like results for `CSc1ccc(S(=O)(=O)NC2CCCCC2)cc1` were, in that order, 23.1 µM (active) and 26.8%.
With `COc1ccc(CCNC(=O)C2CCN(C(=O)c3ccc(OC)c(OC)c3)CC2)cc1`, the Potency result was “inactive”.
Take `O=C(CCl)Nc1c2c(nn1-c1ccccc1)CSC2`: the Potency is 20.6 µM (active) and the cell number change stood at -21.4%.
Regarding `Cc1cccc(N(C)S(=O)(=O)c2cc3c(cc2C)n(C)c(=O)c(=O)n3C)c1`, the Potency is 13 µM (active) and the cell number change was -12.7%.
In the case of `O=C(CN1CCCc2ccccc21)NC(=O)NCc1ccco1`, the Potency entry is “inactive” and the cell number change was 15.9%.
The corresponding values for `Cc1ccc(C(=O)N/N=C/c2ccc(-c3cccc(Cl)c3)o2)cn1` are “inactive” and 8.19%.
The corresponding values for `CC(C)c1nc2ccc(C(=O)O)cc2[nH]1` are 23.1 µM (active) and -0.0603%.
For the molecule `CCOC(=O)N=S(N)(=O)c1ccc(Cl)cc1` (stereo unspecified), the Potency result is “inactive” and the cell number change is -0.647%.
Turning to `CCN1C(=O)[C@H]2[C@@H](c3ccc(-c4ccc5c(c4)OCO5)cc3)N3CCC[C@@]3(C(=O)OC)[C@H]2C1=O`, the Potency result was “inactive” and the cell number change was -27.4%.
The corresponding values for `CCOc1ccccc1NC(=O)CSc1nnc(CCC(=O)Nc2ccccc2F)n1C` are “inactive” and -0.293%.
On to `COc1ccc(/C=C2/SC(=O)N(CCNC(=O)C3COc4ccccc4O3)C2=O)cc1` (stereo unspecified), for which the Potency result is “inactive” and the cell number change is -11.7%.
On to `COc1cnc(-c2ccccn2)nc1Oc1c(C)cccc1C`, for which the Potency entry is “inactive”.
For `O=C(Cn1cnc2c(cnn2-c2ccccc2)c1=O)Nc1ccc(S(=O)(=O)N2CCOCC2)cc1`, the Potency entry was “inactive” and the cell number change is -0.435%.
Consider `CCNC(=O)C(=O)Nc1cc2c3c(c1)CCN3C(=O)CC2`, for which the Potency is 6.51 µM (active) and the cell number change was found to be -2.95%.
The corresponding values for `CC(C)NC(=O)c1ccc2c(c1)N(CC(=O)NC1CCCCC1)C(=O)C(C)(C)O2` are “inactive” and 19%.
For the molecule `NS(=O)(=O)c1ccc(NC(=O)Nc2ccc(Cl)cc2)cc1`, the Potency result is “inactive” and the cell number change was -17.6%.
With `Cn1cc(C=O)c2cc(F)ccc21`, the Potency entry was “inactive”.
